Reference: ChEMBL document CHEMBL4513149, “CO-ADD screening of MMV (CH) - MMV compounds” (2021)
Potency and affinity values are given separately.

Assays:
Staphylococcus aureus = settings: Concentration 20 uM; ASSAY_TEST Inhibition of Bacterial Growth; detection method Absorption (OD600); MEDIA CAMHB; plate type 384well; NBS; CORNING #3640; time 18 hr
Escherichia coli = settings: Concentration 20 uM; ASSAY_TEST Inhibition of Bacterial Growth; detection method Absorption (OD600); MEDIA CAMHB; plate type 384well; NBS; CORNING #3640; time 18 hr

SMILES | Inhibition (Staphylococcus aureus) [%] | Inhibition (Escherichia coli) [%]
CC(C)=CCC/C(C)=C\CNCCNC1C2CC3CC(C2)CC1C3 (stereo not drawn) | 37.58 | 10.47
CCOc1ccc(OCC(=O)Nc2cc(C)cc(C)c2)cc1 | 14.06 | 3.81
Cc1cc(Cl)c(S(=O)(=O)N2CCCC2)cc1OCC(=O)NC1CCCCC1 | 7.56 | 0.73
CN1CCCC1CCO[C@](C)(c1ccccc1)c1ccc(Cl)cc1.O=C(O)/C=C/C(=O)O (stereo partly drawn) | 18.42 | 10.75
CCc1nc2ccc(C(=O)NCc3ccc4c(c3)OCO4)cn2c1N(C)Cc1cccs1 | 4.69 | -1.74
CCOC(=O)c1noc(N)c1-c1ccccc1 | 31.41 | 11.39
CS(=O)(=O)N1CCC(Cn2nc(Cc3cccc4ccccc34)c3c(N)ncnc32)CC1 | 11.53 | 3.3
Cc1ccc(S(=O)(=O)n2cc(-c3ccnc(N)c3)c3cc(Br)cnc32)cc1 | 9.7 | -3.65
O=C(Cn1ccnc1[N+](=O)[O-])NCc1ccccc1 [BENZNIDAZOLE] | 21.81 | 9.92
NC(=O)c1cc(Br)ccc1OCCOc1ccccc1 | 12.29 | -2.13
Cc1ccc(S(=O)(=O)N2CCN(C(=O)c3cc(-c4ccccc4)n[nH]3)CC2)cc1 | 1.4 | 11.29
OC[C@H]1O[C@@H](n2c3ccc(Cl)cc3c3c(-c4cc5ccccc5o4)ncnc32)C(O)[C@H]1O (stereo partly drawn) | 9.2 | 8.79
Cn1ncc2c(N3CCOCC3)nc(NCCc3c[nH]c4ccccc34)nc21 [TDR79432] | 12.92 | -1.67
COc1ccc(-c2nc(-c3cccc(NC(=O)Cc4ccc(F)cc4)c3)no2)cc1OC | 22.17 | 8.52
COc1cc2ncnc(NC3CCN(Cc4ccccc4)CC3)c2cc1OC | 7.78 | -0.93
Cl.O[C@@H](c1cc(C(F)(F)F)nc2c(C(F)(F)F)cccc12)[C@H]1CCCCN1 | 45.36 | 15.86
Clc1ccc(CCNc2cc(-c3ccccc3)nc3ncnn23)cc1 | 16.06 | 4.96

SMILES | Inhibition (Staphylococcus aureus) [%] | Inhibition (Escherichia coli) [%]
Nc1ncnc2c1ncn2C[C@@H](O)[C@@H](O)C(=O)O [ERITADENINE] | 13.9 | 8.78
CC(C)n1nc(-c2cc3c(Cl)cccc3[nH]2)c2c(N)ncnc21 | 11.03 | 4.95
FC(F)(F)c1nnc2ccc(Cl)nn12 | 14.72 | 1.56
CC(Oc1cccc(Cl)c1)C(=O)Nc1ccc2oc(-c3ccncc3)nc2c1 (stereo not drawn) | 60.53 | 7.3
NCC(=O)N1CCn2c(nc(-c3ccccc3)c2Nc2ccc3c(c2)OCO3)C1 | 11.35 | -1.15
N=C(N)c1ccc(-c2cc(-c3ccccc3)on2)cc1 | 23.63 | 12.9
Nc1ccc(C(=O)Nc2ccc(-c3nc4ccccc4o3)cc2)cc1 | 11.63 | 11.29
Cc1ccccc1C(=O)N1N=C(Nc2ccccc2)SC1(C)C | 8.67 | 8.51
CCn1cnc2c(Nc3cc(F)cc(F)c3)nc(C#N)nc21 | 36.21 | 12.2
CCN(CC)C(=O)N1CCN(C)CC1 [DIETHYLCARBAMAZINE] | 20.12 | 7.97
Cc1cc(C)n2nc(C(=O)Nc3cc(C(F)(F)F)ccc3N3CCOCC3)nc2n1 | 13.59 | 10.47
CC(C)(C)C(=O)N(CCCCCCN1C[C@H](O)[C@@H](O)[C@H](O)[C@H]1CO)C1CCCCCC1 | -1.36 | 4.68
Cc1nn(C(=O)Nc2cccc(C(F)(F)F)c2)c(C)c1Sc1ncccn1 | 14.85 | 7.79
O=C(C1CCN(c2cc(-n3cccc3)ncn2)CC1)N1CCc2ccccc2C1 | 7.19 | 12.02
C[C@]1(O)C[C@@H](c2nc(-c3ccc4ccc(-c5ccccc5)nc4c3)c3c(N)nccn32)C1 [LINSITINIB] | 13.39 | 6.95
O=C(NC1CCCCC1)N1CCN(Cc2ccc3c(c2)OCO3)CC1 | 15.03 | 4.44
CC(=O)Nc1ccc(NC(=O)c2cc(-c3cc(Cl)ccc3O)n[nH]2)cc1 | 5.62 | 10.03
